The whole screen tested about 330,000 compounds, of which about 1,300 (0.39%) were called active.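 The calls were made as follows: active = percent inhibition above a cutoff equal to the mean of all tested compounds plus 3 SD (cut at about 15% in these data); inactive = the rest.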 The list comes from a sample in which actives are over-represented; it also holds similar structures and randomly drawn compounds.
What follows are compounds tested against Protein-arginine deiminase type-4 (Homo sapiens) (UniProt Q9UM07) (assay: protein arginine deiminase 4 enzyme blockade – biochemical, fluorescence polarization, 1536-well format, primary screen (AID 485272;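 also: 0% = PAD4 with RCA probe and DMSO and 100% = probe without PAD4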)). Conditions: recombinant PAD4, RCA probe fluorescence polarization; at 6.36 µM; active compounds read high.
Protein-arginine deiminase type-4 (Homo sapiens), sequence (Q9UM07 whole entry, looked up): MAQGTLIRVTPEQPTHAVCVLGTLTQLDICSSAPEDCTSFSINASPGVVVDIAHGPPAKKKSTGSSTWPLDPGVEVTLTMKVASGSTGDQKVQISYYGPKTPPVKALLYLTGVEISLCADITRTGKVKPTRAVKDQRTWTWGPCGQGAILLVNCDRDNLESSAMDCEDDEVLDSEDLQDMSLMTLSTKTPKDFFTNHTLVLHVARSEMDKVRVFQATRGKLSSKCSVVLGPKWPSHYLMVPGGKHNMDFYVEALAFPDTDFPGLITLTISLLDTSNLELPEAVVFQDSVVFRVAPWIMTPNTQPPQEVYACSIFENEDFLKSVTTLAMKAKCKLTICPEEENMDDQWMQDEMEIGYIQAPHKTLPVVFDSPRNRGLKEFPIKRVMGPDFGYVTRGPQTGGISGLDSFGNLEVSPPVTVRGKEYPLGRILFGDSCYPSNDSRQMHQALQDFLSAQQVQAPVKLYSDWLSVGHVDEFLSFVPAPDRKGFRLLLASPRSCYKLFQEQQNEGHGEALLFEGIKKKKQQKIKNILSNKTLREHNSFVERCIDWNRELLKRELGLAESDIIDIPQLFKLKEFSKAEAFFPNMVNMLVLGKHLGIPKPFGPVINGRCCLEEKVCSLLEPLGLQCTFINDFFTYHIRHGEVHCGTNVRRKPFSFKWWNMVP

Row | SMILES | inhibition
1 | COc1ccccc1C1=NCc2nnc(CSC)n2-c2ccc(Cl)cc21 | 21.5% (active)
2 | CN1CCN(Cc2ccccc2C(F)(F)F)CC1 | 6.58% (inactive)
3 | COc1ccc(CN2CCN(c3ccccc3F)CC2)c(OC)c1 | -6.62% (inactive)
4 | CC/C(=N\NC(=O)c1ccccc1O)c1c(O)n(Cc2ccccc2)c(=O)[nH]c1=O | -6.35% (inactive)
5 | CC(C)N(CC#CCC1(O)c2ccccc2-c2ccccc21)C(C)C | 2.13% (inactive)
6 | COc1cc(Cn2c(N)c(C(=O)NCc3ccco3)c3nc4ccccc4nc32)cc(OC)c1OC | -2.07% (inactive)
7 | CCOC(=O)c1c(N)n(Cc2ccccc2)c2nc3ccccc3nc12 | 42.1% (active)
8 | Cc1cccc(-n2c(O)c(C=NC34CN5CN(CN(C5)C3)C4)c(=O)[nH]c2=O)c1 | 6.25% (inactive)
9 | O=C(COc1ccc2ccccc2c1)N1CCN(Cc2ccncc2)CC1 | 3.09% (inactive)
10 | Cc1ccc(N2C(=O)NC(=O)C(CCc3ccncc3)(Cc3cccc(Cl)c3Cl)C2=O)cc1 (stereo not given) | 1.57% (inactive)
